{"source": "the supplement of paper PMC10849652", "note": "About 8,800 targets were measured; listed, in parts, are those with a hit and a random draw of the rest. About 0.5% of all pairs of compound and target were hits."}
{"compound": "NCC(=O)Nc1ccc(-n2nc(C(F)(F)F)cc2-c2ccc3c(ccc4ccccc43)c2)cc1", "assay": "log2 fold change, soluble protein after heating vs DMSO (PISA); higher = thermal stabilisation; K562 lysate, 10 uM; active = over 0.2 and 3.5 SD of the protein, either way, in both replicates (recomputed)", "outline": "(§1)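 Log-two fold change in thermal stability relative to solvent controls is reported from duplicates. For each sample, crude K562 extract from dounce-homogenised pellets in PBS pH 7.4 with 1 mM MgCl2, at 1 mg/mL protein, was treated with 10 μM compound for 30 min. Aliquots heated for 3 min across 48°C-58°C were pooled, brought to 0.5% NP-40 at 4°C and cleared at 21,000xg for 90 min. The supernatant was quantified by TMTpro 16plex LC-MS/MS with channel sums equalised.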"}
{"target": "TLK2 isoform 2 (UniProt Q86UE8)", "sequence (Q86UE8 whole entry, looked up)": "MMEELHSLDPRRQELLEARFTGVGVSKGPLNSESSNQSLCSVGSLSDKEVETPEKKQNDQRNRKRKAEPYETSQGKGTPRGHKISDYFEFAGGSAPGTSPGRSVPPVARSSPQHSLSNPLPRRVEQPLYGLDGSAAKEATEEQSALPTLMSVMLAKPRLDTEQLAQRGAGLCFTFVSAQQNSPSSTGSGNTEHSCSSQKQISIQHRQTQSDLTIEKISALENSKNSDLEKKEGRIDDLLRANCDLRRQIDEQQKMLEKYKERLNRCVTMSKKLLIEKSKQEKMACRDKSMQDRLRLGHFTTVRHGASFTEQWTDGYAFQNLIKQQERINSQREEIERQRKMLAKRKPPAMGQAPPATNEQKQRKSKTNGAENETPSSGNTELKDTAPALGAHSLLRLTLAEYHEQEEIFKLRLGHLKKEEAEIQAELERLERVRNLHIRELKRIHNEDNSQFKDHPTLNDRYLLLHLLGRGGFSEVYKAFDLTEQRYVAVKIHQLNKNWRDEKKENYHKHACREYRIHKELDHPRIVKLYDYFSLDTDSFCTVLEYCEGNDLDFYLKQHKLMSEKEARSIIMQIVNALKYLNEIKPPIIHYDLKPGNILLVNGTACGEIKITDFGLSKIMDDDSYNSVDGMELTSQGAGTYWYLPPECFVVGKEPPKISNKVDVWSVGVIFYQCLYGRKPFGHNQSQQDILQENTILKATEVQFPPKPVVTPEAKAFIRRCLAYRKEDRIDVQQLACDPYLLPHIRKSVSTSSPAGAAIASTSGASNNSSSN", "log2 fold change": "0.019 (inactive)"}
{"target": "UBXN10 (UniProt Q96LJ8)", "log2 fold change": "-0.018 (inactive)"}
{"target": "TTK (UniProt P33981)", "log2 fold change": "-0.009 (inactive)"}
{"target": "TUBB3 (UniProt Q13509)", "log2 fold change": "-0.012 (inactive)"}
{"target": "TRAF2 isoform 2 (UniProt Q12933)", "log2 fold change": "0.014 (inactive)"}
{"target": "TNIK (UniProt C9J338)", "log2 fold change": "0.195 (inactive)"}
{"target": "TUBGCP3 (UniProt Q96CW5)", "log2 fold change": "-0.014 (inactive)"}
{"target": "TPST2 (UniProt O60704)", "sequence (O60704 whole entry, looked up)": "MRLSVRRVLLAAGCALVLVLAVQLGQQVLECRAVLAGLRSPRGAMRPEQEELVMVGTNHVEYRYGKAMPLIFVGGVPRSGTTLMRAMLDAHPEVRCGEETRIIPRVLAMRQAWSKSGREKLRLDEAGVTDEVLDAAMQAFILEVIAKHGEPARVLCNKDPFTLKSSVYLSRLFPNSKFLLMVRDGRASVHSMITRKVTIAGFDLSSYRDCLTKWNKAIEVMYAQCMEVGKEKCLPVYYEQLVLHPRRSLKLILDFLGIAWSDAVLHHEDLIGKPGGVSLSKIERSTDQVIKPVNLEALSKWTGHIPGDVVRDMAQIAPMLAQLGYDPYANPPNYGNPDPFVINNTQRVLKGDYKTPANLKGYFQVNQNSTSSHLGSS", "log2 fold change": "0.045 (inactive)"}
{"target": "TRIP12 isoform 2 (UniProt Q14669)", "log2 fold change": "-0.057 (inactive)"}
{"target": "TNKS (UniProt O95271)", "log2 fold change": "-0.009 (inactive)"}
{"target": "TUBA3C (UniProt P0DPH7)", "log2 fold change": "0 (inactive)"}
{"target": "TMEM161B (UniProt Q8NDZ6)", "log2 fold change": "-0.084 (inactive)"}
{"target": "TMEM70 (UniProt Q9BUB7)", "log2 fold change": "-0.081 (inactive)"}
{"target": "THOC5 (UniProt Q13769)", "log2 fold change": "0.012 (inactive)"}
{"target": "TPM4 isoform 2 (UniProt P67936)", "log2 fold change": "0.02 (inactive)"}
{"target": "TOR3A (UniProt Q9H497)", "sequence (Q9H497 whole entry, looked up)": "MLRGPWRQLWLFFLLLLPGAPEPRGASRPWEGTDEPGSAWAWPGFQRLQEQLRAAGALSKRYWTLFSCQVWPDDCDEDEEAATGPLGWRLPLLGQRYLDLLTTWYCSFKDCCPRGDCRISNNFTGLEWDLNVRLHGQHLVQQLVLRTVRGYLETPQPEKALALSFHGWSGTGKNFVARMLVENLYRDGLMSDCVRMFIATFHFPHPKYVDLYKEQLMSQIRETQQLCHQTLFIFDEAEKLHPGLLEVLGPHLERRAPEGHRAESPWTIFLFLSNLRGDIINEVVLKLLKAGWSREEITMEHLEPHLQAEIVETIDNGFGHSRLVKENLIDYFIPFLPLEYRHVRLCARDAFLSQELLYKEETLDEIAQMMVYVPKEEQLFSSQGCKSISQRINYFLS", "log2 fold change": "0.011 (inactive)"}
{"target": "TFAP4 (UniProt Q01664)", "log2 fold change": "0.005 (inactive)"}
{"target": "UBXN6 (UniProt Q9BZV1)", "log2 fold change": "0.04 (inactive)"}
{"target": "TRA2A (UniProt Q13595)", "sequence (Q13595 whole entry, looked up)": "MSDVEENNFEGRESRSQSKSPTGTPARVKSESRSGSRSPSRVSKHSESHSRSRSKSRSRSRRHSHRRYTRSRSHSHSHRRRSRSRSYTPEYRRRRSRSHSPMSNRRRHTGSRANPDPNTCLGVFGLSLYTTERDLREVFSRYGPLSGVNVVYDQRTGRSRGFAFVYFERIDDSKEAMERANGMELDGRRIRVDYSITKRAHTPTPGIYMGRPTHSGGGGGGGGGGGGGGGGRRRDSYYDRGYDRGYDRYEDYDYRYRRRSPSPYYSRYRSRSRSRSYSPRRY", "log2 fold change": "0.009 (inactive)"}
{"target": "TRIM25 (UniProt Q14258)", "sequence (Q14258 whole entry, looked up)": "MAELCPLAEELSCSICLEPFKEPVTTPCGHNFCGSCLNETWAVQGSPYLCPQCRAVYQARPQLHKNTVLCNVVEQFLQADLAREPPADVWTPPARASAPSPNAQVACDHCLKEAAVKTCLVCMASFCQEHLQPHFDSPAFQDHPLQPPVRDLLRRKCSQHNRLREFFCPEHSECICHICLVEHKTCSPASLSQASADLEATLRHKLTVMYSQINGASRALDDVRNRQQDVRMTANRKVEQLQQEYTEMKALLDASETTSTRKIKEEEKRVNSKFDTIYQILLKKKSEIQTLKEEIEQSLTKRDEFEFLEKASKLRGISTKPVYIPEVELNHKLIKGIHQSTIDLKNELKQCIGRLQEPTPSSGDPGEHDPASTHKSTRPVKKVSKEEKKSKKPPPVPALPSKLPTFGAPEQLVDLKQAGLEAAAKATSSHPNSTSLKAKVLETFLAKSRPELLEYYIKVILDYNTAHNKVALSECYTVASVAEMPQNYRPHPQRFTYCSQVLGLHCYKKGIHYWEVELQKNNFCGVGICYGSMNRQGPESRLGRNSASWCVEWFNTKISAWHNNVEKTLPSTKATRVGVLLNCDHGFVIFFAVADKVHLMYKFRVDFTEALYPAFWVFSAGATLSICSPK", "log2 fold change": "0.013 (inactive)"}
{"target": "UCHL5 isoform 3 (UniProt Q9Y5K5)", "sequence (Q9Y5K5 whole entry, looked up)": "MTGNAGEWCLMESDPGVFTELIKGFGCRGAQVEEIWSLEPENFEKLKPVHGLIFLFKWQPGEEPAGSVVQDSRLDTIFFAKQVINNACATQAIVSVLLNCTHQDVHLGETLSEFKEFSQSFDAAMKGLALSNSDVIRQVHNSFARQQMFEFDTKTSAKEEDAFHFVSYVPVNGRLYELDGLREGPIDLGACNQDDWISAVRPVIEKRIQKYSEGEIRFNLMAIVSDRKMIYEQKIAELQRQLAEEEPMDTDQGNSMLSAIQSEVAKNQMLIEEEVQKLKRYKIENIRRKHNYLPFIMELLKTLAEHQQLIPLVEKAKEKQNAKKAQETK", "log2 fold change": "0.004 (inactive)"}
{"target": "TLK1 isoform 2 (UniProt Q9UKI8)", "log2 fold change": "0.001 (inactive)"}
{"target": "TIMM44 (UniProt O43615)", "log2 fold change": "0.045 (inactive)"}
{"target": "TUBGCP4 (UniProt Q9UGJ1)", "sequence (Q9UGJ1 whole entry, looked up)": "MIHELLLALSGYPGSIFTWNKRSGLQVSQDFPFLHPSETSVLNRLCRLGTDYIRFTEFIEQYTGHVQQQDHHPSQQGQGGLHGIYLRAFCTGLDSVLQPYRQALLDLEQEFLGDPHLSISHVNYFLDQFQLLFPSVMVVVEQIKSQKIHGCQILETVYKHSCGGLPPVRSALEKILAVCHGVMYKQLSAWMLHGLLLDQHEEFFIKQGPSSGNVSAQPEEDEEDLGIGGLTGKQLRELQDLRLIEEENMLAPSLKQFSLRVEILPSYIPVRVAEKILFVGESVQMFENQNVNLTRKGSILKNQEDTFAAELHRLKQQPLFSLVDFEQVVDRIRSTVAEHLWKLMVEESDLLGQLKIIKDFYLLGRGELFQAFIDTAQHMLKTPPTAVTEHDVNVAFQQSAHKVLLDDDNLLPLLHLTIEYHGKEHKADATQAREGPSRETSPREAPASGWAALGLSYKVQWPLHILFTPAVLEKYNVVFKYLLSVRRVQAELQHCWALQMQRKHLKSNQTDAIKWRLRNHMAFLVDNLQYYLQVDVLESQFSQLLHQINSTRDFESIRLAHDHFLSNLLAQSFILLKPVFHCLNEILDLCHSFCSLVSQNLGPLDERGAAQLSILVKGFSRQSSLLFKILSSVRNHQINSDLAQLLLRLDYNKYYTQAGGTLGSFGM", "log2 fold change": "-0.11 (inactive)"}
{"target": "TTI2 (UniProt Q6NXR4)", "log2 fold change": "0.05 (inactive)"}
{"target": "TMEM164 (UniProt Q5U3C3)", "log2 fold change": "0.098 (inactive)"}
{"target": "TRIM33 isoform 2 (UniProt Q9UPN9)", "log2 fold change": "-0.005 (inactive)"}
{"target": "TCF12 isoform 3 (UniProt Q99081)", "log2 fold change": "-0.016 (inactive)"}
{"target": "TOPBP1 (UniProt Q92547)", "log2 fold change": "0.032 (inactive)"}
{"target": "TMEM87B (UniProt Q96K49)", "log2 fold change": "-0.024 (inactive)"}
{"target": "UBA1 (UniProt P22314)", "log2 fold change": "0.018 (inactive)"}
{"target": "TESC (UniProt Q96BS2)", "log2 fold change": "-0.036 (inactive)"}
{"target": "TMEM199 (UniProt Q8N511)", "log2 fold change": "0.021 (inactive)"}
{"target": "TRAPPC10 (UniProt P48553)", "log2 fold change": "0.015 (inactive)"}
{"target": "TK1 (UniProt K7ERV3)", "log2 fold change": "-0.018 (inactive)"}
{"target": "TPP2 (UniProt P29144)", "sequence (P29144 whole entry, looked up)": "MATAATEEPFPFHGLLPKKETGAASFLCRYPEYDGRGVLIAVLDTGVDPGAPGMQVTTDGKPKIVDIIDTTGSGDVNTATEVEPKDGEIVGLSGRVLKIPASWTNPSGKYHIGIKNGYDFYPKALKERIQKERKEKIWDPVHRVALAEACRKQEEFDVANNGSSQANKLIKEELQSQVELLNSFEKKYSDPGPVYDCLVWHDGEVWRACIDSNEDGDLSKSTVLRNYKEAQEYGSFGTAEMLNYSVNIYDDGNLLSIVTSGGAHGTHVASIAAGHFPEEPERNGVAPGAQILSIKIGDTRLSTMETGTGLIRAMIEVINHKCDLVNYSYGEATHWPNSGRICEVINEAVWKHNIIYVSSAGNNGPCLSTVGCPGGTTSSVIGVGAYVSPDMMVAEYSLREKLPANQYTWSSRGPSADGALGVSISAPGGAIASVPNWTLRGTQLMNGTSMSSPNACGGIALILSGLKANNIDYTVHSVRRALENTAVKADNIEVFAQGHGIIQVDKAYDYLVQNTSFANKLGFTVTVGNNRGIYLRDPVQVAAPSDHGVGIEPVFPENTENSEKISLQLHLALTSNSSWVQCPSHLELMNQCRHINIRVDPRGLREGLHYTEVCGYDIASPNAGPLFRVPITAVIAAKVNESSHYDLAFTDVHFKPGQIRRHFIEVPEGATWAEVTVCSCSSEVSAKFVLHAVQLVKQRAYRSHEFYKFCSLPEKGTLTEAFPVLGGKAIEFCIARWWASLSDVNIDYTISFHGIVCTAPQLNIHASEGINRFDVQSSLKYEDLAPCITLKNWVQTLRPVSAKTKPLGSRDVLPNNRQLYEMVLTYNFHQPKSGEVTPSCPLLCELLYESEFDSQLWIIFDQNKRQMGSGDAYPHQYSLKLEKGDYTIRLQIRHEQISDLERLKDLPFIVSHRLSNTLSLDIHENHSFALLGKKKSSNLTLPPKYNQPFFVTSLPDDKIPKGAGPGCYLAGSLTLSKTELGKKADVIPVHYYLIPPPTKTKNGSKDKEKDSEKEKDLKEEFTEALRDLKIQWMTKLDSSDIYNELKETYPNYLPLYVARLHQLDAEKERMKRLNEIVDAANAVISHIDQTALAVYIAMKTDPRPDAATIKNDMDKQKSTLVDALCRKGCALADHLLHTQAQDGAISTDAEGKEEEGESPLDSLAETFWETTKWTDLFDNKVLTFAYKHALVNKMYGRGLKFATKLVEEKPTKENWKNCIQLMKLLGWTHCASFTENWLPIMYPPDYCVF", "log2 fold change": "-0.015 (inactive)"}
{"target": "TRMT12 (UniProt Q53H54)", "log2 fold change": "0.045 (inactive)"}
{"target": "TRAPPC6A isoform 2 (UniProt O75865)", "sequence (O75865 whole entry, looked up)": "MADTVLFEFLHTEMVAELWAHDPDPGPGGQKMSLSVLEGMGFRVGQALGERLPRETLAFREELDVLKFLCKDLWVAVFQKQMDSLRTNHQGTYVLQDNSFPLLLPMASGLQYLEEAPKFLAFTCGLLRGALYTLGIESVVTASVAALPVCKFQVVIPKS", "log2 fold change": "-0.048 (inactive)"}
{"target": "TTC4 (UniProt O95801)", "log2 fold change": "0.013 (inactive)"}
{"compound": "O=C(CCCCCCC(=O)Nc1ccccc1)NO [vorinostat]", "assay": "log2 fold change, soluble protein after heating vs DMSO (PISA); higher = thermal stabilisation; K562 lysate, 10 uM; active = over 0.2 and 3.5 SD of the protein, either way, in both replicates (recomputed)", "outline": "as §1"}
{"target": "TLK2 isoform 2 (UniProt Q86UE8)", "log2 fold change": "-0.24 (inactive)"}
{"target": "UBXN10 (UniProt Q96LJ8)", "log2 fold change": "-0.321 (active)"}
{"target": "TTK (UniProt P33981)", "log2 fold change": "-0.183 (inactive)"}
{"target": "TUBB3 (UniProt Q13509)", "log2 fold change": "-0.688 (active)"}
{"target": "TRAF2 isoform 2 (UniProt Q12933)", "log2 fold change": "-0.269 (active)"}
{"target": "TNIK (UniProt C9J338)", "log2 fold change": "0.103 (inactive)"}
{"target": "TUBGCP3 (UniProt Q96CW5)", "log2 fold change": "-0.459 (active)"}
{"target": "TPST2 (UniProt O60704)", "log2 fold change": "0.132 (inactive)"}
{"target": "TRIP12 isoform 2 (UniProt Q14669)", "log2 fold change": "-0.266 (active)"}
{"target": "TNKS (UniProt O95271)", "log2 fold change": "-0.1 (inactive)"}
{"target": "TUBA3C (UniProt P0DPH7)", "log2 fold change": "-0.913 (active)"}
{"target": "TMEM161B (UniProt Q8NDZ6)", "log2 fold change": "0.225 (inactive)"}
{"target": "TMEM70 (UniProt Q9BUB7)", "log2 fold change": "0.122 (inactive)"}
{"target": "THOC5 (UniProt Q13769)", "log2 fold change": "-0.077 (inactive)"}
{"target": "TPM4 isoform 2 (UniProt P67936)", "log2 fold change": "0.082 (inactive)"}
{"target": "TOR3A (UniProt Q9H497)", "log2 fold change": "0.048 (inactive)"}
{"target": "TFAP4 (UniProt Q01664)", "log2 fold change": "0.051 (inactive)"}
{"target": "UBXN6 (UniProt Q9BZV1)", "log2 fold change": "-0.28 (active)"}
{"target": "TRA2A (UniProt Q13595)", "log2 fold change": "0.568 (active)"}
{"target": "TRIM25 (UniProt Q14258)", "log2 fold change": "-0.59 (active)"}
{"target": "UCHL5 isoform 3 (UniProt Q9Y5K5)", "log2 fold change": "-0.081 (inactive)"}
{"target": "TLK1 isoform 2 (UniProt Q9UKI8)", "log2 fold change": "-0.369 (active)"}
{"target": "TIMM44 (UniProt O43615)", "log2 fold change": "0.245 (active)"}
{"target": "TUBGCP4 (UniProt Q9UGJ1)", "log2 fold change": "-0.219 (active)"}
{"target": "TTI2 (UniProt Q6NXR4)", "log2 fold change": "-0.303 (active)"}
{"target": "TMEM164 (UniProt Q5U3C3)", "log2 fold change": "0.463 (inactive)"}
{"target": "TRIM33 isoform 2 (UniProt Q9UPN9)", "log2 fold change": "-0.393 (active)"}
{"target": "TCF12 isoform 3 (UniProt Q99081)", "log2 fold change": "-0.263 (active)"}
{"target": "TOPBP1 (UniProt Q92547)", "log2 fold change": "-0.387 (active)"}
{"target": "TMEM87B (UniProt Q96K49)", "log2 fold change": "0.018 (inactive)"}
{"target": "UBA1 (UniProt P22314)", "log2 fold change": "-0.371 (active)"}
{"target": "TESC (UniProt Q96BS2)", "log2 fold change": "0.058 (inactive)"}
{"target": "TMEM199 (UniProt Q8N511)", "log2 fold change": "0.13 (inactive)"}
{"target": "TRAPPC10 (UniProt P48553)", "log2 fold change": "-0.248 (active)"}
{"target": "TK1 (UniProt K7ERV3)", "log2 fold change": "0.086 (inactive)"}
{"target": "TPP2 (UniProt P29144)", "log2 fold change": "-0.121 (inactive)"}
{"target": "TRMT12 (UniProt Q53H54)", "log2 fold change": "-0.35 (active)"}
{"target": "TRAPPC6A isoform 2 (UniProt O75865)", "log2 fold change": "-0.038 (inactive)"}
{"target": "TTC4 (UniProt O95801)", "log2 fold change": "-0.498 (active)"}
